In the supplement of paper PMC7156485:
Several values for one entry are separate records, joined by “and”; a condition that tells them apart may be missing. Equal values may be shown once. ± gives the standard deviation of the averaged measurements.

Key:
Settings in all cases: concentration: 10 µM; 24 h
[1] = test system: HCC1569; assay: cell number relative to DMSO (% of DMSO); higher = more cells (less growth inhibition / toxicity)
Outline: (§1)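 Six fields per well were imaged at ×10 after the cells were fixed in 3.7% formaldehyde and stained with a rabbit anti-H1.0 antibody, an AlexaFluor 647 secondary and DAPI. The HCC1569 and TDF cells had been plated at 800 per well in 384-well plates (RPMI, 10% FBS) and treated in triplicate with compounds at 10 µM for 24 h at 37 °C. The values are the median of replicates of H1.0 nuclear intensity or cell number, as percent of the plate control. Smoothing for positional effects was applied to HCC1569 data.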

[2] = test system: TDF; assay: as above
Outline: as §1

[3] = test system: TDF; assay: H1.0 immunofluorescence intensity relative to DMSO (% of DMSO); higher = stronger H1.0 induction, active = 120 or more
Outline: as §1

[4] = test system: HCC1569; assay: H1.0 immunofluorescence intensity relative to DMSO (% of DMSO); higher = stronger H1.0 induction, active = 140 or more
Outline: as §1
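Wherever H1.0 immunofluorescence intensity relative to DMSO is given: TDF is a line of transformed human dermal fibroblasts of mesenchymal origin.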
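Wherever cell number relative to DMSO is given: TDF denotes transformed human dermal fibroblasts of mesenchymal origin.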

Row | Compound | cell number [1] | cell number [2] | H1.0 immunofluorescence intensity [3] | H1.0 immunofluorescence intensity [4]
1 | O=C(O)c1ccccc1Nc1cccc(C(F)(F)F)c1 [Flufenamic acid] | 103 | 105 | 91.9 (inactive) | 106 (inactive)
2 | CCN(CC)CCNC(=O)c1ccc(N)cc1.Cl [Procainamide hydrochloride] | 98.7 | 110 | 88.6 (inactive) | 99.1 (inactive)
3 | CCCCCC=CCC(O)C=CC=CCC=CCCCC(=O)O (stereo not given) | 105 and 98 | 95.5 and 90.4 | 92.5 (inactive) and 96.7 (inactive) | 98.4 (inactive) and 99.8 (inactive)
4 | N[C@@H](Cc1ccc(F)cc1)C(=O)O [p-Fluoro-L-phenylalanine] | 104 | 102 | 93.4 (inactive) | 106 (inactive)
5 | CCn1c(=O)[nH]c2cc(Cl)c(Cl)cc21 | 99.9 | 94.4 | 99.5 (inactive) | 95.7 (inactive)
6 | O=c1ncnc2[nH][nH]cc1-2 [Allopurinol] | 103 | 109 | 97.1 (inactive) | 88.4 (inactive)
7 | CCCCCCCCCCCCCCCCOCC(CO)OC (stereo not given) [1-Hexadecyl-2-O-methyl-glycerol] | 103 | 109 | 95.3 (inactive) | 98.4 (inactive)
8 | Cc1ccc(C)c(OCCCC(C)(C)C(=O)O)c1 [Gemfibrozil] | 103 | 99.1 | 91.8 (inactive) | 115 (inactive)
9 | O=C(CCCN1CCC(O)(c2ccc(Cl)cc2)CC1)c1ccc(F)cc1 [Haloperidol] | 91 ± 7.7 | 92.6 ± 3.7 | 101 (inactive) | 117 (inactive)
10 | NNCCc1ccccc1.O=S(=O)(O)O [Phenelzine sulfate] | 103 | 102 | 95.3 (inactive) | 74.3 (inactive)
